We go through 40 compounds from PubChem BioAssay (EPA / NIEHS).

Each structure is given as a SMILES string. Active and inactive are the calls of the source. Rule for the calls: active = hit-call score of the fitted dose curve at least 0.9, where 1 is the maximum; inactive = score below 0.9.

Usually AC50 stands for the midpoint of the concentration-response curve, whichever way the signal moves.

Read-out in the test: matrix metalloproteinase-3 (MMP3), MMP3 (gene 4314)
The experiment in a line: LTEA_HepaRG_MMP3: Life Technologies and Expression Analysis (LTEA) Assay for matrix metalloproteinase-3 (MMP3) using HepaRG (AID 2283519). The following applies: mRNA level, 48 h; actives raise or lower the signal. On the procedure: LTEA_HepaRG is a cell based, multiplexed-readout assay that uses HepaRG, a human liver cell line, with measurements taken at 48 hours after chemical dosing on a 96-well plate.LTEA_HepaRG_MMP3 is one of 102 assay component(s) measured in the LTEA HepaRG cell culture assay. It is a marker of Fibrosis.Data from the assay component LTEA_HepaRG_MMP3 was analyzed into 1 endpoint. This assay endpoint, LTEA_HepaRG_MMP3, was analyzed with bidirectional fitting relative to DMSO as the negative control and baseline of activity. Using a type of inducible reporter, measures of mRNA induction for gain or loss-of-signal activity can be used to understand regulation of transcription factor activity. To generalize the intended target to other relatable targets, this assay endpoint is annotated to the protease intended target family, where the subfamily is matrix metalloproteinase.
A total of 1060 chemcials from the ToxCast library were tested in eight-point concentration-response experiments. Cell culture and cytotoxicity assays were conducted at Thermo Fisher Scientific's Custom Services facility (Madison, WI). A single lot of human HepaRG cells (Thermo Fisher Scientific, Frederick, MD) was used for the cell culture experiments. 96-well format collagen type I coated plates of human HepaRG cells were prepared using established methods. Briefly, cryopreserved HepaRG cells were thawed, plated at a density of approximately 100,000 cells/well in HepaRG Thaw, Plate, and General Purpose media (HPRG770, Thermo Fisher Scientific), and incubated for 48 hours. 0.5% DMSO was selected as vehicle control to balance the requisite need of DMSO in HepaRG cultures to maintain differentiation (for example, baseline metabolism, proportions of hepatocytes vs. cholangiocytes), while enabling further hepatic receptor pathway activation (for example, PXR and CAR) in response to chemical exposure. 48 hours after plating, the culture medium was replaced with HepaRG Serum-Free Incudtion Media. Cells were exposed to each test chemical in duplicate and maintained in CO2 incubators for another 48 hours. Chemical plates were thawed to room temperature and 200x concentrations of treatment groups were prepared. 8-point conentration-reponse curves were made with the highest exposure at 100 uM, followed by half-log dilutions, all in 0.5% DMSO. Each test plate contained variouse controls, induction positive controls (1mM phenobarbital), cytotoxicity positive controls ([…] aflatoxin B1), vehicle controls (0.5% DMSO), and total lysis controls (0.5% DMSO). Cell morphology images were taken using an Essen IncuCyte FLR automated microscope, with six 96-well plates imaged in about 24 minutes. Images were captured and exported and JPEG files. Spent culture media was transfered to black-well plates for the LDH assay, and remaining media was sorted at -80 C for later use. Cells were treated with RLT buffer and frozen until shipped for gene expression analysis. Total RNA was isolated from the cell suspension in 75 uL of Buffer RLT (Qiagen, Germantown, MD 20874) by Quintiles/Expression Analysis (Durham, NC) using a custom isolation procedure. Total RNA from each plate well was transferred to a preamplification plate. Fluidigm's 96.96 Dynamic ArrayTM (Fluidigm, Amsterdam, the Netherlands) technology was used for gene expression analyses by quantitative reverse transcription polymerase chain reaction (qRT-PCR, performed by Quintiles/Expression Analysis, Durham, NC)89. Standard TaqManTM Assays (Applied Biosystems/ThermoFisher Scientific, Foster City, CA) were used to assess the expression of 93 genes selected based on their selectivity and sensitivity to important hepatic receptors known to be modulated by environmental chemicals; importance in human hepatocyte functionality; and hepatotoxicity. […]
As for `CCCCCCCCOc1ccc(C(=O)c2ccccc2)c(O)c1`, the compound was classed as inactive.
As to `COCC(C)OCC(C)OCC(C)O` (stereo not given), the compound was classed as inactive.
On the same count and under the same terms, in the case of `CCCCCc1ccc(N)cc1` it was “inactive”; in that of `O=C=NCCCCCCN=C=O`, “inactive”; in that of `CC1(C)NC(=O)N(c2ccc([N+](=O)[O-])c(C(F)(F)F)c2)C1=O`, “inactive”.
As for `Oc1ccccc1`, the compound was called inactive.
Consider `COc1cccc([C@H](O)C2CCN(CCc3ccc(F)cc3)CC2)c1OC`, for which the compound was classed as inactive.
For the compound `CC(O)CC(C)(C)O` (stereo not given), the call was inactive.
Regarding `CCN(Cc1cccnc1)C(=O)c1cccc(Cl)c1[C@]1(C)C(=O)N(Cc2ccc(OC)cc2OC)c2ccc(Cl)cc21`, the outcome was inactive.
As to `CN(C)c1ccc(C(=C2C=CC(=[N+](C)C)C=C2)c2ccc(N(C)C)cc2)cc1`, the AC50 was 9.34 µM (active).
As to `CCCCCCCCOC(=O)c1cc(O)c(O)c(O)c1`, the call was inactive.
Same read-out and setting: in the case of `CC/C(=C(/CC)c1ccc(O)cc1)c1ccc(O)cc1` it was “inactive”.
`O=C1O[C@H]([C@@H](O)CO)C(O)=C1O`: the outcome was inactive.
For `Cc1ccc(C(C)C)cc1`, the call was inactive.
Still for that read-out and setting: the entry for `Cc1ccc2oc(CN(Cc3ccccc3)C(=O)Nc3c(F)cc(F)cc3F)c(-c3ccc(Cl)cc3)c2c1` is “inactive”; for `Cc1oc2c(NC(=O)c3c(Cl)cccc3Cl)cccc2c1C(C)(C)O` it is “inactive”.
Same read-out and setting: in the case of `c1ccc2n[nH]nc2c1` it was “inactive”.
In the case of `CC(=O)N1CCN(c2ccc(OC[C@H]3CO[C@](Cn4ccnc4)(c4ccc(Cl)cc4Cl)O3)cc2)CC1`, the AC50 was 24 µM (active).
Consider `CO[C@H]1/C=C/O[C@@]2(C)Oc3c(C)c(O)c4c(O)c(c(/C=N/N5CCN(C)CC5)c(O)c4c3C2=O)NC(=O)/C(C)=C\C=C\[C@H](C)[C@H](O)[C@@H](C)[C@@H](O)[C@@H](C)[C@H](OC(C)=O)[C@@H]1C`, for which the result was inactive.
Same read-out and setting: in the case of `Cc1ncc(CO)c(CO)c1O` it was “inactive”.
Same read-out and setting: the entry for `NCc1cccc(C2CCN(C(=O)c3ccc(C#Cc4ccccc4F)o3)CC2)c1` is “inactive”.
On the same count and under the same terms, in the case of `Clc1cc(Cl)c2c(c1)N=C1CCCCCN1C2` it was “inactive”; in that of `Oc1ccc2ccccc2c1`, “inactive”; in that of `CCCCCCCCN(C)CCCCCCCC`, “inactive”.
In the case of `Cc1cc(F)ccc1-c1cc(N2CC[C@@H](O)[C@H]2CO)ncc1N(C)C(=O)C(C)(C)c1cc(C(F)(F)F)cc(C(F)(F)F)c1`, the result was inactive.
Same read-out and setting: in the case of `O=c1ccc2ccccc2o1` it was “inactive”.
On to `Cc1occc1C(=O)Nc1ccc(C(=O)N2CCC(F)(F)/C(=C\C(=O)N3CCC(N4CCCCC4)CC3)c3ccccc32)cc1`, for which the compound was classed as inactive.
Still for that read-out and setting: the entry for `CCCCCCCCCCCO` is “inactive”.
Same read-out and setting: the entry for `CC1=CC(=O)/C(=C(/C)O)C(=O)O1` is “inactive”; for `CCCC(=O)OCCC(C)C` it is “inactive”; for `Cc1cn([C@H]2C[C@H](N=[N+]=[N-])[C@@H](CO)O2)c(=O)[nH]c1=O` it is “inactive”.
On to `CCCCCCCCCCCC[N+](C)(C)C`, for which the AC50 was 76.4 µM (active).
For `OC12N=C(c3ccccc3)SC1Cc1cc(Cl)ccc12` (stereo not given), the compound was called inactive.
Still for that read-out and setting: the entry for `Cc1cc2c(cc1C(F)(F)F)N(C(=O)Nc1ccc(Oc3cccnc3C)nc1)CC2` is “inactive”; for `CC[C@H](NC(=O)c1cc(F)ccc1NS(=O)(=O)c1cccc2cccnc12)c1ccccc1` it is “inactive”.
As to `CN1C(=O)N(c2ccccc2Br)Cc2cnc(Nc3ccc4c(c3)OCC(CO)O4)nc21` (stereo not given), the compound was classed as inactive.
On the same count and under the same terms, in the case of `CCCCOC(=O)c1ccc(O)cc1` it was “inactive”; in that of `Clc1ccccc1C(c1ccccc1)(c1ccccc1)n1ccnc1`, “inactive”; in that of `c1ccc(C[n+]2cccc3ccccc32)cc1`, “inactive”.
For the compound `c1ccc2ccccc2c1`, the compound was called inactive.
